Assay results reported in PubChem BioAssay AID1159580 (chemical genetic matrix, 2015).
“And” between values parts separate entries of the source, which are not always exact repeats. Equal values may be shown once. Screen size: about 5,500 compounds; about 2,000 (36%) were called active. Roughly 18% stayed inconclusive and do not appear here. No stated cut-off is given here; in the data, active means normalized growth mostly below about 0.91 (no sharp cut-off); inconclusive means no clear call, values can overlap the other calls; inactive means mostly above about 0.92. Some of the results follow.

Assay: chemical genetic growth profiling, strain panel (AID 1159580);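 further: tested at 20 µM; growth read once vehicle control cultures reached saturation at 30 °C; 1 = growth at the plate median or of vehicle wells; lower values mean less growth of the strain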
Conditions: S. cerevisiae deletion strains, growth OD

Measured: normalized growth

CC(C)(C)NCC(O)c1cc(O)cc(O)c1 (stereo not drawn)
inactive: locus YAL013W, strain DEP1, active compounds read low 1 | locus YAL021C, strain ccr4, active compounds read low 0.975 | locus YAL026C, strain drs2, active compounds read low 0.979 | locus YAL030W, strain snc1, active compounds read low 0.98 | locus YAL040C, strain CLN3, active compounds read low 0.976 | locus YBL061C, strain skt5, active compounds read low 0.963 | locus YBR009C, strain hhf1, active compounds read low 1.01 | locus YBR021W, strain FUR4, active compounds read low 1 | locus YBR023C, strain chs3, active compounds read low 0.972 | locus YBR171W, strain sec66, active compounds read low 0.986 | locus YBR229C, strain ROT2, active compounds read low 0.996 | locus YBR231C, strain swc5, active compounds read low 0.997 | locus YBR279W, strain paf1, active compounds read low 0.98 | locus YCL011C, strain gbp2, active compounds read low 0.985 | locus YCL016C, strain dcc1, active compounds read low 0.967 | locus YCL029C, strain bik1, active compounds read low 0.987 | locus YCL061C, strain MRC1 (second series), active compounds read low 0.988 | locus YCL069W, strain vba3, active compounds read low 0.988 | locus YCR088W, strain abp1, active compounds read low 0.984 | locus YDL005C, strain med2, active compounds read low 0.959 | locus YDL035C, strain GPR1, active compounds read low 0.994 | locus YDL040C, strain nat1, active compounds read low 0.973 | locus YDL074C, strain BRE1, active compounds read low 1.02 | locus YDL101C, strain DUN1, active compounds read low 0.987 | locus YDL134C, strain PPH21, active compounds read low 1 | locus YDL192W, strain arf1, active compounds read low 0.971 | locus YDR001C, strain nth1, active compounds read low 0.982 | locus YDR069C, strain doa4, active compounds read low 0.993 | locus YDR101C, strain arx1, active compounds read low 0.977 | locus YDR137W, strain rgp1, active compounds read low 0.962 | locus YDR159W, strain sac3, active compounds read low 0.983 | locus YDR162C, strain NBP2, active compounds read low 0.995 | locus YDR195W, strain ref2 0.998 | locus YDR297W, strain sur2, active compounds read low 0.99 | locus YDR318W, strain mcm21, active compounds read low 0.979 | locus YDR334W, strain swr1, active compounds read low 0.964 | locus YDR335W, strain msn5, active compounds read low 0.984 | locus YDR363W, strain ESC2, active compounds read low 0.957 | locus YDR388W, active compounds read low 0.988 | locus YDR392W, strain spt3, active compounds read low 0.883 | locus YDR502C, strain sam2, active compounds read low 0.978 | locus YEL003W, strain gim4, active compounds read low 0.992 | locus YEL037C, strain rad23, active compounds read low 0.972 | locus YEL061C, strain CIN8 (second series), active compounds read low 0.977 | locus YEL061C, strain CIN8, active compounds read low 0.994 | locus YER002W, strain NOP16, active compounds read low 1.01 | locus YER015W, strain faa2, active compounds read low 0.987 | locus YER016W, strain bim1, active compounds read low 0.946 | locus YER110C, active compounds read low 0.97 | locus YER111C, strain swi4, active compounds read low 0.967 | locus YER155C, strain BEM2 (second series), active compounds read low 0.975 | locus YER155C, strain BEM2, active compounds read low 0.991 | locus YER167W, strain BCK2, active compounds read low 0.993 | locus YFR010W, strain ubp6, active compounds read low 0.999 | locus YGL078C, strain dbp3, active compounds read low 0.981 | locus YGL086W, strain mad1, active compounds read low 0.987 | locus YGL167C, strain pmr1, active compounds read low 0.986 | locus YGL173C, strain kem1, active compounds read low 0.971 | locus YGL227W, strain vid30, active compounds read low 0.98 | locus YGL240W, strain doc1, active compounds read low 1.02 | locus YGL248W, strain PDE1, active compounds read low 0.999 | locus YGL253W, strain hxk2, active compounds read low 0.962 | locus YGR078C, strain PAC10, active compounds read low 0.993 | locus YGR135W, strain pre9, active compounds read low 0.982 | locus YGR229C, strain SMI1, active compounds read low 0.972 | locus YGR252W, strain gcn5, active compounds read low 1.15 | locus YHR013C, strain ard1, active compounds read low 0.955 | locus YHR027C, strain rpn1, active compounds read low 0.993 | locus YHR030C, strain SLT2, active compounds read low 0.981 and 0.948 | locus YHR079C, strain IRE1 (second series), active compounds read low 0.981 | locus YHR079C, strain IRE1, active compounds read low 0.974 | locus YHR094C, strain hxt1, active compounds read low 0.975 | locus YHR129C, strain ARP1, active compounds read low 1 | locus YHR142W, strain chs7, active compounds read low 0.973 | locus YHR200W, strain rpn10, active compounds read low 0.987 | locus YIL066C, strain RNR3, active compounds read low 0.994 | locus YIL073C, strain SPO22, active compounds read low 0.938 | locus YIL125W, strain kgd1, active compounds read low 0.958 | locus YIR030C, strain dcg1, active compounds read low 0.992 | locus YJL092W, strain hpr5, active compounds read low 0.99 | locus YJL095W, strain BCK1 (second series), active compounds read low 1 | locus YJL095W, strain BCK1, active compounds read low 1.01 and 0.964 | locus YJL115W, strain asf1, active compounds read low 1 | locus YJL129C, strain trk1, active compounds read low 0.934 | locus YJL134W, strain LCB3, active compounds read low 0.987 | locus YJL154C, strain vps35, active compounds read low 0.974 | locus YJL164C, strain tpk1, active compounds read low 1 | locus YJL166W, strain qcr8, active compounds read low 1.02 | locus YJL168C, strain set2, active compounds read low 0.984 | locus YJL187C, strain SWE1 (second series), active compounds read low 0.976 | locus YJR043C, strain POL32, active compounds read low 1 | locus YJR066W, strain TOR1, active compounds read low 0.916 | locus YJR075W, strain HOC1, active compounds read low 0.98
